17 compounds from PubChem BioAssay (EPA / NIEHS) can be followed below.

Test [1] deals with human Matrix Metalloproteinase-7 (MMP7), MMP7 (gene 4316) (UniProt P09237). Kind of test: NVS_ENZ_hMMP7: NovaScreen (NVS) Enzymatic Assay for human Matrix Metalloproteinase-7 (MMP7) (AID 2283183). Put shortly:
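Compounds first tested at 25 uM in duplicate, then at up to 50 uM in concentration series if active. Protease activity measured by fluorescence intensity 1 h after dosing, with fitting relative to DMSO.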

The target in test [2] is human Matrix Metalloproteinase-2 (MMP2), MMP2 (gene 4313) (UniProt P08253). Nature of the test: NVS_ENZ_hMMP2: NovaScreen (NVS) Enzymatic Assay for human Matrix Metalloproteinase-2 (MMP2) (AID 2283184). Put shortly:
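Compounds first screened in duplicate at a single 25 uM, with actives followed up in concentration series. Recombinant human MMP2 cleaves a fluorogenic substrate; fluorescence taken at 1 h, inhibition fitted relative to DMSO.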

The target of test [3] is human Phosphodiesterase 4A1 (PDE4A1), PDE4A (gene 5141) (UniProt P27815). Kind of test: NVS_ENZ_hPDE4A1: NovaScreen (NVS) Enzymatic Assay for human Phosphodiesterase 4A1 (PDE4A1) (AID 2283191). An outline of the steps:
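Fluorescent substrate turnover by recombinant PDE4A1 read after 1 h by mobility-shift separation. Primary duplicate screen at 25 uM; hits retested in concentration series with a 50 uM maximum, relative to DMSO.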

In test [4] the target is human Matrix Metalloproteinase-9 (MMP9), MMP9 (gene 4318) (UniProt P14780). Kind of test: NVS_ENZ_hMMP9: NovaScreen (NVS) Enzymatic Assay for human Matrix Metalloproteinase-9 (MMP9) (AID 2283190).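 Note: cell-free recombinant MMP9 protease activity read by fluorescent substrate signal; active means inhibition seen as loss of fluorescence signal versus DMSO.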 An outline of the steps:
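Cell-free fluorescence-intensity enzyme activity assay using extracted protein, read 1 h after dosing. Loss of signal versus DMSO baseline indicates inhibition; primary screen in duplicate at 25 uM, actives followed up in concentration series.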

Test [5] concerns the target human p21 Activated Kinase 4 (PAK4), PAK4 (gene 10298) (UniProt O96013). Kind of test: NVS_ENZ_hPAK4: NovaScreen (NVS) Enzymatic Assay for human p21 Activated Kinase 4 (PAK4) (AID 2283189). Put shortly:
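Extracted PAK4 enzyme activity read by fluorescence with mobility-shift separation 1 h after chemical addition. Duplicate single-concentration screen at 25 uM, DMSO as negative control.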

Test [6] deals with human Matrix Metalloproteinase-1 (MMP1), MMP1 (gene 4312) (UniProt P03956). Kind of test: NVS_ENZ_hMMP1: NovaScreen (NVS) Enzymatic Assay for human Matrix Metalloproteinase-1 (MMP1) (AID 2283181). An outline of the steps:
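Cell-free fluorescent substrate assay of human MMP1, read after 1 h. A single 25 uM duplicate screen was followed by concentration series to a maximum of 50 uM for actives meeting threshold; inhibition analysed against DMSO baseline.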

The target in test [7] is Collagenase 3 (Homo sapiens) (UniProt P45452). Kind of test: NVS_ENZ_hMMP13: NovaScreen (NVS) Enzymatic Assay for human Matrix Metalloproteinase-13 (MMP13) (AID 2283182). An outline of the steps:
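Recombinant MMP13 cleaving fluorescent substrate, cell-free, measured 1 h after dosing. Primary duplicate screen at 25 uM; actives tested in concentration-response up to 50 uM; loss of signal relative to DMSO.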

Test [8] deals with human Matrix Metalloproteinase-3 (MMP3), MMP3 (gene 4314) (UniProt P08254). Kind of test: NVS_ENZ_hMMP3: NovaScreen (NVS) Enzymatic Assay for human Matrix Metalloproteinase-3 (MMP3) (AID 2283185). An outline of the steps:
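Fluorescent substrate turnover by recombinant MMP3 read after 1 h, signal loss scored against DMSO. Compounds first run in duplicate at 25 uM single dose, then actives confirmed by concentration series.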

Test [9] concerns the target human NIMA (Never In Mitosis Gene A)-Related Kinase 2 (NEK2), NEK2 (gene 4751) (UniProt P51955). Nature of the test: NVS_ENZ_hNEK2: NovaScreen (NVS) Enzymatic Assay for human NIMA (Never In Mitosis Gene A)-Related Kinase 2 (NEK2) (AID 2283188). An outline of the steps:
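Compounds were first screened in duplicate at 25 uM, with actives followed up in concentration series. Recombinant NEK2 activity, cell-free, was read 1 h after dosing by fluorescence intensity after mobility-shift separation. Signal loss was scored against DMSO.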

Test [10] addresses cAMP-dependent protein kinase catalytic subunit alpha (Homo sapiens) (UniProt P17612). Kind of test: NVS_ENZ_hPKA: NovaScreen (NVS) Enzymatic Assay for human Protein Kinase A (PKA) (AID 2283192). Put shortly: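 Cell-free kinase activity read by fluorescence after mobility-shift separation of substrate and product, 1 h post-dosing. Single-concentration duplicate screen (25 uM) preceded singleton concentration series (top 50 uM); loss of signal versus DMSO.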

Each structure is given as a SMILES string. Inconclusive results are not listed. Activity calls are given as the source filed them. Rule for the calls: active = hit-call score of the fitted dose curve at least 0.9, where 1 is the maximum; inconclusive = response in the unintended direction; inactive = score below 0.9.

human Matrix Metalloproteinase-7 (MMP7), MMP7 (gene 4316), sequence (P09237 whole entry, looked up): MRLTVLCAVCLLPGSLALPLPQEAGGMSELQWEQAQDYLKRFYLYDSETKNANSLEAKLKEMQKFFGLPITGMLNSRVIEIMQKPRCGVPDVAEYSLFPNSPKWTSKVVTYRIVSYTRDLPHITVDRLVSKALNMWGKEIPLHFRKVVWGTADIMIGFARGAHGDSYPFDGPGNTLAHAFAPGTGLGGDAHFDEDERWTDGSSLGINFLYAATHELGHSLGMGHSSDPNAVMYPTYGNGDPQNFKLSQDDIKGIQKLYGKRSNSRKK
human Matrix Metalloproteinase-9 (MMP9), MMP9 (gene 4318), sequence (P14780 whole entry, looked up): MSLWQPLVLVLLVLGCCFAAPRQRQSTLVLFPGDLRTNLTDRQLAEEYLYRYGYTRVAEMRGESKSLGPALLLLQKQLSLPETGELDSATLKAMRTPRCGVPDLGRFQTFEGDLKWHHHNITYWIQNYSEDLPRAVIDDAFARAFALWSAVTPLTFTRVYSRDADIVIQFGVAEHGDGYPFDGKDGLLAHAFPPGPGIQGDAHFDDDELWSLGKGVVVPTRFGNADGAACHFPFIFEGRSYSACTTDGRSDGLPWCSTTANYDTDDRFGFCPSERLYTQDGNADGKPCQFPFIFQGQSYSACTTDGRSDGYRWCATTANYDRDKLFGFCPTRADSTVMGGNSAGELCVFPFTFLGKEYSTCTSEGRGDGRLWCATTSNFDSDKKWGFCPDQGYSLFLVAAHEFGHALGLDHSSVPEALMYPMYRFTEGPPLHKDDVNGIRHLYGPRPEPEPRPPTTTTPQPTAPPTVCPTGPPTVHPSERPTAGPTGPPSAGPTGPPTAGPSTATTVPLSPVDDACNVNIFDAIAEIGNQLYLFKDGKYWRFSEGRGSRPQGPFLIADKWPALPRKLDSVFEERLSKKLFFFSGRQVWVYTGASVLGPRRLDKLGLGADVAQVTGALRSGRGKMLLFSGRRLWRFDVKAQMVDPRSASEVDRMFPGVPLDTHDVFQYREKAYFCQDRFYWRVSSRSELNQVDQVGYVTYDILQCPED
human Matrix Metalloproteinase-2 (MMP2), MMP2 (gene 4313), sequence (P08253 whole entry, looked up): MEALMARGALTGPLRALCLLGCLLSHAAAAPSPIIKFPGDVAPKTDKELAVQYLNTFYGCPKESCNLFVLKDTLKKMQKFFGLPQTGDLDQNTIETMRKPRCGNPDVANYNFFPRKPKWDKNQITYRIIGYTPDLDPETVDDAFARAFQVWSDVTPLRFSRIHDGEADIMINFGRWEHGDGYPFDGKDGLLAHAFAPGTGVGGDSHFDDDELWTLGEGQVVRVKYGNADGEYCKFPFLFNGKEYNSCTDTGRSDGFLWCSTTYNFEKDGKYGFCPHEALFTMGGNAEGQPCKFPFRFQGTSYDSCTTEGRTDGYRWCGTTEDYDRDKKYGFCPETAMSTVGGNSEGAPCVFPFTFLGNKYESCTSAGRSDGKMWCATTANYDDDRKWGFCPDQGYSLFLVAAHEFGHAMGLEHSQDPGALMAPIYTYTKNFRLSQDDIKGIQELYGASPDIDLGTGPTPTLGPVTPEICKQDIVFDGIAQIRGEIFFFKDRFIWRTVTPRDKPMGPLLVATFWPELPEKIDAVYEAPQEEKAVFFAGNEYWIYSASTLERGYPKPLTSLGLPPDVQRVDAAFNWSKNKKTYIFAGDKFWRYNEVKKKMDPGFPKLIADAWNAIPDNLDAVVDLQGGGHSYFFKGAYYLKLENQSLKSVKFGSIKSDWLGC
human Matrix Metalloproteinase-1 (MMP1), MMP1 (gene 4312), sequence (P03956 whole entry, looked up): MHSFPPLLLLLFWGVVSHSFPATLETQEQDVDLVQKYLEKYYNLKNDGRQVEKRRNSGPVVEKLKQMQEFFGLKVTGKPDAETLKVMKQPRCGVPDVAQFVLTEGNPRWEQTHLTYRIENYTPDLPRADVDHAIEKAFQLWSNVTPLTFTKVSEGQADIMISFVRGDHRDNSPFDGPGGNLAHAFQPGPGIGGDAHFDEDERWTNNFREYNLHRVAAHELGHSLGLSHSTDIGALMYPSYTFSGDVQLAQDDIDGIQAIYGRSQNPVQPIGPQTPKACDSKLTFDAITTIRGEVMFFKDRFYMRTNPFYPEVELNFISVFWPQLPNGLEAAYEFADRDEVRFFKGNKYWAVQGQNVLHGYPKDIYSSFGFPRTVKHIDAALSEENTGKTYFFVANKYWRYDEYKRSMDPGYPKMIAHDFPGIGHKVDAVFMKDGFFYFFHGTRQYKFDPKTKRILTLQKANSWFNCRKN
human p21 Activated Kinase 4 (PAK4), PAK4 (gene 10298), sequence (O96013 whole entry, looked up): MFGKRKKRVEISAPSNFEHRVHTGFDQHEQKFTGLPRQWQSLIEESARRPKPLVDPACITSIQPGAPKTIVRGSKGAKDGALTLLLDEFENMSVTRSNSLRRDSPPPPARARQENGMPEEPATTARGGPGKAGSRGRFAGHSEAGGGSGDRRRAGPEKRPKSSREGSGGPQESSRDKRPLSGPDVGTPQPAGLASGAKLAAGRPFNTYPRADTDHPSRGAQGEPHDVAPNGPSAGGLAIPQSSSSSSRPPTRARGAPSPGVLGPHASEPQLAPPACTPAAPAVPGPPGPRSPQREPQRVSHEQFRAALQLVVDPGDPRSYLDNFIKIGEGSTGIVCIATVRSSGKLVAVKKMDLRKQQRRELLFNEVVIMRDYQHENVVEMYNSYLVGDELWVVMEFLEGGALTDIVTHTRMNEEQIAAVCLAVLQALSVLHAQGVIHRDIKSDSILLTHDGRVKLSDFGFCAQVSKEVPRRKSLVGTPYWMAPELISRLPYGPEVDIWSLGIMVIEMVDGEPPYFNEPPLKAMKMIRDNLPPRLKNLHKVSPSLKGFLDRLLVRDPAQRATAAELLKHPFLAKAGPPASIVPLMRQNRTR
human Phosphodiesterase 4A1 (PDE4A1), PDE4A (gene 5141), sequence (P27815 whole entry, looked up): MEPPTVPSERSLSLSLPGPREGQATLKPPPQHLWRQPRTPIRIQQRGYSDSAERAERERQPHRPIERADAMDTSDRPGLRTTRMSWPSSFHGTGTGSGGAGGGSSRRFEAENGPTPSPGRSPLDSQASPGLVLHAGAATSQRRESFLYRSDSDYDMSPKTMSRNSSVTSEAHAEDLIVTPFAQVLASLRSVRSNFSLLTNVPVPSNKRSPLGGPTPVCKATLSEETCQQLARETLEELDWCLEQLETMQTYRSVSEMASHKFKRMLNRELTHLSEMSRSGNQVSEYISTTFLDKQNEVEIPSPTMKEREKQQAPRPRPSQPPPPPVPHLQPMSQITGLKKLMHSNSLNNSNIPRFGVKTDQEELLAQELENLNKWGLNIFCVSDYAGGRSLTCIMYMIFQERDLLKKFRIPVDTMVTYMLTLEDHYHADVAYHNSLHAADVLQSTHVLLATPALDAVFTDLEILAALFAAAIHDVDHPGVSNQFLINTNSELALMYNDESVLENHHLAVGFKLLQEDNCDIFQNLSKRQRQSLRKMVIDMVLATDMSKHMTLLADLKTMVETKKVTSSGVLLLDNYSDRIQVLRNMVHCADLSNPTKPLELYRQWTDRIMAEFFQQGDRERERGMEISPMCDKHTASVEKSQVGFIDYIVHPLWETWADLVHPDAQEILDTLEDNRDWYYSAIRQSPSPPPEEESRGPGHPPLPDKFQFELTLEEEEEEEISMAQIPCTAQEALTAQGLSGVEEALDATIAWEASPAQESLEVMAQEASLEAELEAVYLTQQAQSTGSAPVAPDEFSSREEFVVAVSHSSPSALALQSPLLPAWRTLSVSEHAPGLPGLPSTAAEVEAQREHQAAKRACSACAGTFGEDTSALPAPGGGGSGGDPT
human NIMA (Never In Mitosis Gene A)-Related Kinase 2 (NEK2), NEK2 (gene 4751), sequence (P51955 whole entry, looked up): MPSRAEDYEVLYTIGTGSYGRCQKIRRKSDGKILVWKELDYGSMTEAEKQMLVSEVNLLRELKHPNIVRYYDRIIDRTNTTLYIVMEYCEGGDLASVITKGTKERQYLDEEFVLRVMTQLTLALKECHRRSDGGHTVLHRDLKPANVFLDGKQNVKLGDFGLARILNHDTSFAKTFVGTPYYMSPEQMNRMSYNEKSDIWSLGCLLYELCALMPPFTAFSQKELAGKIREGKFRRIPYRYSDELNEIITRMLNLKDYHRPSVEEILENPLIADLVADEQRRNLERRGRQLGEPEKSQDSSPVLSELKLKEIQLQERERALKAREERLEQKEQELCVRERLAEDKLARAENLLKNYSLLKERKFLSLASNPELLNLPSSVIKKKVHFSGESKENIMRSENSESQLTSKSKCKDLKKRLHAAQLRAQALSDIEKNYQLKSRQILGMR
human Matrix Metalloproteinase-3 (MMP3), MMP3 (gene 4314), sequence (P08254 whole entry, looked up): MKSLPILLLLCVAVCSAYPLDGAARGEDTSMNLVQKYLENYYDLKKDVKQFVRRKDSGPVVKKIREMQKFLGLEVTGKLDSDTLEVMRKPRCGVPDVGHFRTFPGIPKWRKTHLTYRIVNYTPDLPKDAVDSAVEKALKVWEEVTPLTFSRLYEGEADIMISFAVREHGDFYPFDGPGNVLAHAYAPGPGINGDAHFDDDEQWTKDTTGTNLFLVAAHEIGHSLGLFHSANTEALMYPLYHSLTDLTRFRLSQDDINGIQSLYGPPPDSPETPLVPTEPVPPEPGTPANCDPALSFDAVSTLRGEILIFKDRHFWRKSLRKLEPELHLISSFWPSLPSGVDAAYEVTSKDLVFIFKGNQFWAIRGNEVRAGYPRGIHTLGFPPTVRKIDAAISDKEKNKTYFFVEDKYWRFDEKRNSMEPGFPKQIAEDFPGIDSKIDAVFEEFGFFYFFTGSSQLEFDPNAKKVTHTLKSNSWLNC

As for `CSC(C)(C)C=NO`, the result in test [1] and in test [3] was inactive. In addition, the AC50 in test [2] was 7.52 µM (active).
As for `CCOP(=S)(OCC)SCSCC`, the outcome in test [1] and in [2] was inactive.
For the compound `CCC1(c2ccccc2)C(=O)N=C(O)NC1=O` (stereo unspecified), the concentration at half-maximal activity (AC50) in test [2] is 15.4 µM (active). Further, in [4], the call was inactive.
For the compound `CC(C)(C)OOC(C)(C)C`, in test [5], the compound was classed as inactive.
Turning to `CCCN(CCC)c1c([N+](=O)[O-])cc(C(C)C)cc1[N+](=O)[O-]`, in test [6], the AC50 is 8.62 µM (active).
For the compound `Nc1ccc(Cl)cc1`, the result in [4] was inactive.
As for `CCCCC(CC)COP(=O)(Oc1ccccc1)Oc1ccccc1` (stereo unspecified), the AC50 in test [4] was 2.08 µM (active).
As to `CCN(CC)c1ccccc1`, in test [7], the compound was called inactive.
For `O=[N+]([O-])c1ccccc1`, the compound was called inactive in test [8].
Take `CCCCN(CCCC)N=O`: the outcome in test [1] was inactive.
In the case of `CCOc1ccc(C(C)(C)COCc2cccc(Oc3ccccc3)c2)cc1`, the call in test [1], in test [9] and in test [10] was inactive. Besides, the AC50 in [2] is 36 µM (active).
Regarding `c1nc[nH]n1`, the compound was classed as inactive in [2].
Turning to `COP(=O)(O)OC`, the concentration at half-maximal activity (AC50) in test [4] is 9.97 µM (active).
Same read-out and setting: in the case of `Cc1c([N+](=O)[O-])cc2c(c1[N+](=O)[O-])C(C)(C)CC2(C)C` it was 7.49 µM (active).
Regarding `Cc1ccc(O)cc1C`, in [6], the AC50 is 4.79 µM (active).
As to `O=P(OCC(Br)CBr)(OCC(Br)CBr)OCC(Br)CBr` (stereo unspecified), in test [4], the AC50 was 4.32 µM (active).
Turning to `CC(Cc1ccc(OCC(=O)O)cc1)NCC(O)c1csc(C(F)(F)F)n1` (stereo unspecified), the result in test [7] and in test [4] was inactive. In [2], the concentration at half-maximal activity (AC50) is 2.3 µM (active).
